DT40 TDP1 CPT – qHTS for Inhibitors of human tyrosyl-DNA phosphodiesterase 1 (TDP1): qHTS in cells in presence of CPT; chicken DT40 Tdp1-/-;hTDP1 cells + 20 nM CPT, ATP luminescence, 48 h; Potency, µM (titrated, usually from 46.2 µM), for inactives: at the highest dose activity change, negative = growth inhibition, usual class: inhibitors; 420,000 compounds, 12% hits; also: potency is read from the fitted curve at half-maximal effect; nearly all actives have a fitted effect of over 55% in size
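Chicken DT40 Tdp1-/- cells stably complemented with human TDP1 were seeded at 400 cells/well in medium containing 20 nM camptothecin, exposed to pin-transferred compounds, and grown at 37 °C for at least 48 hr. Viability was read as ATP luminescence.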
IL1B secr inh – qHTS for Inhibitors of Inflammasome Signaling: IL-1-beta AlphaLISA Primary Screen. THP-1 LPS/ATP IL-1B secretion, AlphaLISA, 16 h; active compounds read low. activity change, % at 57.5 µM. 360,000 compounds, 4.7% hits; in the data active = activity change below about -50%; inconclusive = mostly about -30% to -49%
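Secreted IL-1B measured by AlphaLISA bead assay after 16 h compound exposure of THP-1 cells; compounds (final up to 57.5 uM) added 1 h before LPS (250 ng/mL) and ATP (1.25 mM) stimulation; lower signal means less secretion.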
ELG1 repair inh – qHTS screen for small molecules that inhibit ELG1-dependent DNA repair in human embryonic kidney (HEK293T) cells expressing luciferase-tagged ELG1; HEK293T ELG1-luciferase reporter, luminescence, 16 h; DNA damage induced by 5-fluorouridine; Potency, µM (doses to about 46.1 µM), for the others: at the top dose activity change, negative = inhibition, most hits filed as inhibitors; 330,000 compounds, 2.3% hits; also: potency is read from the fitted curve at half-maximal effect; nearly all actives have a fitted effect of over 55% in size
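Overnight (16 hr) co-exposure of 2,000 cells/well to 5-fluorouridine and compound at 37 °C preceded detection. Luciferase was quantified via ONE-Glo luminescence; loss of signal denotes inhibition.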
TDP1 cell noCPT – qHTS for Inhibitors of human tyrosyl-DNA phosphodiesterase 1 (TDP1): qHTS in cells in absence of CPT; DT40 Tdp1-/- hTDP1 cells, no CPT, ATP luminescence, 48 h; Potency, µM (top dose mostly 46.2 µM), for the others: top-dose activity change, negative = growth inhibition, usual class: inhibitors; 420,000 compounds, 15% hits; AID 686978, 2013; also: potency is read from the fitted curve at half-maximal effect; nearly all actives have a fitted effect of over 55% in size
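No-CPT arm: Tdp1-/-;hTDP1 DT40 cells (400/well) plus compounds, incubated ≥48 hr at 37 °C. Readout CellTiter-Glo luminescence.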
HT1080NT lethal – qHTS for induction of synthetic lethality in tumor cells producing 2HG: qHTS for the HT-1080-NT fibrosarcoma cell line | HT-1080-NT fibrosarcoma viability, CellTiter-Glo ATP luminescence, 48 h | Potency, µM (titrated, usually from 46.1 µM), for the others: at the top dose activity, negative = less viability, actives largely listed as cytotoxic | 360,000 compounds, 1.6% hits;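 also: NT is the 2HG producing partner of a matched IDH1 knockdown line; potency is read from the fitted curve at half-maximal effect; 0% = DMSO-treated cells and -100% = media-only wells without cells; nearly all actives have a fitted effect of over 55% in size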
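750 cells/well, RPMI + 5% FBS; 2 h settle, compound pin-transfer, 48 h at 37 degrees C. CellTiter-Glo 10 min RT, luminescence. Normalized to DMSO and media-only wells.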
HT1080 IDH1KD tx – qHTS for induction of synthetic lethality in tumor cells producing 2HG: qHTS for the HT-1080-IDH1KD cell line; 360,000 compounds, 2% hits; Potency, µM (highest dose often 46.1 µM), for inactives: top-dose activity, negative = toxicity, most hits filed as cytotoxic; HT-1080 IDH1 knockdown viability, ATP luminescence, 48 h;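 also: potency is read from the fitted curve at half-maximal effect; 0% = DMSO wells and -100% = cell-free medium wells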
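HT-1080-IDH1KD cells (IDH1 knocked down), 750/well in RPMI with 5% FBS, treated with compound 48 h at 37 degrees C. Viability by CellTiter-Glo luminescence, normalised to DMSO and no-cell wells; concentration-response curves classed.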
* hit, by the source's call; ? = inconclusive; / = not tested or not shown; ! = a repeat was not active; [ ] = dose if it differs, or a comment. An excerpt weighted towards active compounds, which were near 19% of everything screened. Unless noted, calls follow the shape of the dose curve; as a rule, active = well fitted curve in the direction sought with a large enough effect; inconclusive = small, poorly fitted or top-dose-only effect, or another doubt; inactive = no such curve, though single readings can be large; an effect the other way counts as inactive or inconclusive. Unless noted, % is scaled to controls: 0 for no effect and ±100 for the full control effect.

SMILES	DT40 TDP1 CPT	IL1B secr inh	ELG1 repair inh	TDP1 cell noCPT	HT1080NT lethal	HT1080 IDH1KD tx
CCCCCCCCCCCCCC[N+](C)(C)C	0.94µM*	/	/	0.6µM*	/	/
Cc1nc(N2CCCCC2)c2c(C)c(C(=O)Nc3ccc4c(c3)OCCO4)sc2n1	?	/	10µM*	4.1µM*	-4%	-3%
COc1ccc(S(=O)(=O)N(CCc2ccccc2)CC(=O)N/N=C/c2ccc3c(c2)OCO3)cc1	?	-1	16µM*	?	-3%	3%
C[C@@H]1CC=C[C@H]2[C@H]1C(=O)N(Cc1ccccc1)[C@H]2c1ccc(C(F)(F)F)cc1	?	14	-4%	21µM*	-20%	-11%
CCOC(=O)c1cnc2ccc(OC)cc2c1NCCc1ccccc1	?	/	/	10µM*	/	/
COC(=O)CSc1ccc2nnc(CCNS(=O)(=O)c3ccccc3)n2n1	2%	4	-7%	1%	15%	11%
CNc1nc(OC)nc(N(C#N)CN2C(=O)c3ccccc3S2(=O)=O)n1	15µM*	-82*	23%	16µM*	-15%	?
Cc1cc(-c2ccc(S(=O)(=O)Nc3cccc(Cl)c3C)cc2)on1	6.5µM*	/	/	6.5µM*	/	/
CNC[C@H](O)c1ccc(O)c(O)c1	8.4µM*!	?	7%	12µM*!	15%	-1%
CCCN1C(=O)c2cc(C(=O)Nc3ccc(OC)cc3OC)ccc2C1Nc1ccc(OC)cc1OC (stereo not given)	23µM*	-13	?	?	-1%	2%
Cn1c(CCC(=O)O)nc2cc(S(=O)(=O)N3CCCCC3)ccc21	-2%	-12	30%	17%	0%	2%
COc1ccc(CCN2C(=S)N(c3ccccc3)C(=O)C2CC(=O)O)cc1OC (stereo not given)	19%	10	4%	-24%	3%	6%
COc1ccc2sc(-c3ccc(N(C)C)cc3)c(C#CC(C)(C)O)c2c1	8.2µM*	17	0%	8.2µM*	?	?
Cc1cccn2c(=O)c3cc(C(=O)NC4CCCCC4)c(=N)n(Cc4ccc(F)cc4)c3nc12	8.2µM*	92	-5%	15µM*	-3%	-8%
COc1ccccc1NC(=O)C(=O)NCCC1CCCCN1S(=O)(=O)c1cccs1 (stereo not given)	29µM*	-17	?	18µM*	-22%	-17%
CC1=C(/C=C/C(C)=C/C=C/C(C)=C/CO)C(C)(C)CCC1	?	-21	/	21µM*!	-4%	?
O=C(NCCNc1ccc([N+](=O)[O-])cc1C(F)(F)F)c1cccc(F)c1	?	0	-16%	21µM*	-16%	-28%
COc1ccc(C(=O)NNC(=O)COc2ccc(Cl)cc2)c(OC)c1	2%	-11	12%	4%	1%	7%
CCOc1ccccc1NC(=O)c1cc(CC(C)C)oc1C	23µM*	22	19%	23µM*	7%	6%
Cc1ccccc1C(=O)N1CCc2c(cnc(C)c2CNC(=O)c2ccc3c(c2)OCO3)C1	6%[9.04 µM]	/	/	-24%	/	/
Cc1ccc(SCCNC(=O)c2ccccc2)cc1	-1%	6	-7%	-22%	9%	6%
Nc1ccn([C@H]2C[C@H](O)[C@@H](CO)O2)c(=O)n1	12%	15	?	17%	48%	5%
N/C(=N\OC(=O)c1ccccc1)c1cccnc1	-11%	5	?	8%	7%	2%
CCOC(=O)c1c(C)oc2nc(C)nc(NCC3CCN(Cc4cc(C)ccc4C)CC3)c12	-9%	/	/	-20%	/	/
Cc1nn(Cc2ccccc2Cl)c(C)c1NC(=O)c1noc2c1CCCCC2	?	-4	-13%	?	-7%	10µM*
SMILES	DT40 TDP1 CPT	IL1B secr inh	ELG1 repair inh	TDP1 cell noCPT	HT1080NT lethal	HT1080 IDH1KD tx
CCCCN(CCCC)C(=O)c1c[nH]c2ccc(S(=O)(=O)Nc3cccc(Cl)c3C)cc2c1=O	-23%	/	/	-12%	/	/
COc1ccc(OCCn2cnc3ccccc32)cc1	-6%	-1	-6%	?	7%	1%
Cc1ccc(CN2C(=O)C3(c4ccccc42)N(c2cccc(F)c2)C(=O)CS3(=O)=O)cc1 (stereo not given)	15µM*	/	/	?	/	/
CN1CCN(C(CNC(=O)Nc2ccc(Cl)cc2)c2ccc(F)cc2)CC1 (stereo not given)	?	?	-1%	?	-18%	-19%
CCOC(=O)C1=C(C)NC(C)=C(C(=O)OCC)C1c1cccs1	?	1	-16%	23µM*	-12%	-13%
Cc1ccc(-c2ccc(=O)n(CC(=O)N3CCN(c4cccc(C)c4)C(C)C3)n2)cc1 (stereo not given)	?	-61*	-23%	-22%	-29%	-20%
COc1ccc(N2CCN(c3nc(-c4cccs4)nc4ccccc34)CC2)cc1	?	9	?	23µM*	13%	1%
CCC1(c2ccccc2)SC(N)=NC1=O (stereo not given)	-3%	9	/	4%	17%	22%
CCn1c(SCC(=O)Nc2nncs2)nnc1-c1ccco1	2%	15	-4%	0%	20%	10%
COc1ccc(OC)c(CN2CCN(C(=O)c3ccc(C)c(S(=O)(=O)Nc4ccccc4OC)c3)CC2)c1	?	-2	/	?	-25%	0%
COc1ccc(-c2cc(C(=O)N3CCCCC3)c3ccccc3n2)cc1	16µM*	-26	?	?	-7%	-1%
CCC(=O)N1CCc2cc(Br)cc(S(=O)(=O)NCc3ccccc3OC)c21	-9%	0	-2%	-26%	10%	-2%
Cn1cnc(S(=O)(=O)N2CCC(C(=O)Nc3ccc(F)cc3F)CC2)c1	9%	/	/	-16%	/	/
COCOCCn1cc(CN2CCS(=O)(=O)N(Cc3ccc(-c4cccc(CO)c4)cc3)C(C(C)C)C2=O)nn1 (stereo not given)	?	25	/	21µM*	-2%	7%
O=C(Nc1ccccc1)C1=C[C@@H](C2CC2)C[C@@H](OCc2ccc(CO)cc2)O1	-16%	4	0%	-25%	-2%	1%

From PubChem
